# A selection: hits, their analogues and other compounds. The true share with any hit is near 2.3%.
# Bcl-xL primary: inhibitors of human Bcl-xL, primary screen, biochemical, fluorescence polarization, HTS; GST-Bcl-xL / FITC-Bim BH3 peptide fluorescence polarization; hit rate 0.7% among 320,000; inhibition, % at 10.9 µM;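 active = inhibition above the mean of all tested compounds plus 3 SD, cutoff set per campaign, cut at about 30% in these data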;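 note: inhibitors lower millipolarization by displacing the labeled peptide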
# Mcl1-Noxa inh: Mcl-1/Noxa binding inhibitors, primary screen, biochemical, TR-FRET, 1536-well. Induced myeloid leukemia cell differentiation protein Mcl-1 (Homo sapiens), Q07820. hit rate 1.5% among 220,000. inhibition, % at 21.7 µM. AID 1022, 2008. TR-FRET Mcl-1/Noxa peptide binding, 2 h;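 active = compounds that cut the protein-peptide binding signal by more than 50% relative to plate controls in a single-dose test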;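 note: His-tagged Mcl-1 with rhodamine Noxa BH3 peptide and terbium anti-His antibody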
# Mcl-1 Bim block: inhibitors of Bim peptide binding to Mcl-1, primary screen, biochemical, bead-based flow cytometry, multiplex; Induced myeloid leukemia cell differentiation protein Mcl-1 (Homo sapiens), Q07820; Bim peptide-Mcl-1 binding; inhibition, % at 10 µM; hit rate 0.1% among 190,000; in the data active = inhibition above about 40%
# MCL1 BIM primary: inhibitors of MCL1 binding to BIM-BH3, primary screen, biochemical, fluorescence polarization | AID 2057, 2009 | hit rate 0.68% among 320,000 | inhibition, % at 10.9 µM | GST-MCL1 / FITC-Bim-BH3 fluorescence polarization | Induced myeloid leukemia cell differentiation protein Mcl-1 (Homo sapiens), Q07820;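 active = inhibition above the mean inhibition of all tested compounds plus 3 SD, set per campaign, cut at about 40% in these data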;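 note: higher means more loss of mP so more displacement of Bim peptide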
# GLD-1 TGE inh: GLD-1/TGE RNA complex disruptors, primary screen, biochemical, fluorescence polarization; Female germline-specific tumor suppressor gld-1 (Caenorhabditis elegans), Q17339; inhibition, % at 5.96 µM; hit rate 0.44% among 320,000; purified GLD-1 + fluorescein TGE RNA;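 active = percent inhibition above a per-plate cutoff, the plate mean of test compounds plus 3 SD, cut at about 30% in these data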
# Target sequence (Q17339 whole entry, looked up): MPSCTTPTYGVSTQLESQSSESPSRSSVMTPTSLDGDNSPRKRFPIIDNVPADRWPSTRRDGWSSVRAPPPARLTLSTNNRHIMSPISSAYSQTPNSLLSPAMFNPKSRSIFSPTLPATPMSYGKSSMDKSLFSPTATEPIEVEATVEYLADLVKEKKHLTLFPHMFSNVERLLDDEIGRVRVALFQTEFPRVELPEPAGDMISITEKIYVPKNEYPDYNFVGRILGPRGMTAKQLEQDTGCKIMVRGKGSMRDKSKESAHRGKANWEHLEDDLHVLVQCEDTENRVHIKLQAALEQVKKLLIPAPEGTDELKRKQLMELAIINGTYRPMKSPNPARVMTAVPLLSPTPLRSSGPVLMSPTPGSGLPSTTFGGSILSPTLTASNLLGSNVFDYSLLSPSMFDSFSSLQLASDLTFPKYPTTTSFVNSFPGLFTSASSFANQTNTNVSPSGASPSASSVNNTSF
# Mcl1 Bid PPI: Mcl-1/Bid binding inhibitors, primary screen, biochemical, TR-FRET, 1536-well | Induced myeloid leukemia cell differentiation protein Mcl-1 (Homo sapiens), Q07820 | TR-FRET Mcl-1/Bid-Dy647 peptide binding | inhibition, % at 21.7 µM | hit rate 0.97% among 220,000;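 active = compounds that cut the binding signal by more than half at the single screening dose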;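 note: His-tagged Mcl-1 with europium anti-His antibody binding Bid BH3 peptide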
# A number is an active result; . = inactive; / = not tested or not shown.
SMILES,Bcl-xL primary,Mcl1-Noxa inh,Mcl-1 Bim block,MCL1 BIM primary,GLD-1 TGE inh,Mcl1 Bid PPI
CCOc1cc(/C=N/NC(=O)C(=O)NCCCOC(C)C)cc(Br)c1O,.,56,.,.,.,.
CCC(C)(C)NC(=O)C(c1ccccc1Cl)N(C(=O)CCC(=O)Nc1cc(C)on1)c1ccc(NC(C)=O)cc1 (stereo unspecified),.,/,/,.,.,/
CCN(c1ccccc1)S(=O)(=O)c1ccc(F)cc1,.,.,.,.,.,.
O=c1c2cc(Cl)ccc2nc(-c2ccccc2Cl)n1O,.,.,.,.,.,88
CC1(OC(=O)C2CCCC2)C(=O)C=C2C=C(c3ccsc3)N(C3CCCCC3)C=C2C1=O (stereo unspecified),30.2,.,/,.,.,.
CN1CCc2c(sc3c2c(=O)n(-c2ccc(Cl)cc2)c2nncn32)C1,.,.,.,.,.,.
O=[N+]([O-])c1ccc2[nH]c(O)c(N=Nc3ccc(F)cc3)c2c1,.,/,/,.,.,/
CC(=O)c1cccc(NC(=O)C2CCN(C(=O)c3ccc([N+](=O)[O-])cc3)CC2)c1,.,.,.,.,.,73.4
CCOC(=O)C1=C(c2ccccc2)N=c2s/c(=C\c3cc(OC)c(OC)c(OC)c3)c(=O)n2C1c1cccs1 (stereo unspecified),35,.,.,.,.,.
Cc1c(/C(O)=C2/C(=O)C(=O)N(CCN3CCOCC3)C2c2ccccn2)cnn1-c1ccccc1 (stereo unspecified),.,.,.,.,.,.
CC1CN(C(=O)N2c3ccccc3Sc3ccccc32)C(C)CC1=O (stereo unspecified),.,70,.,.,.,.
CC(C)OC(=O)CC1C(=O)NCCN1C(=S)NC(=O)c1cccs1 (stereo unspecified),.,.,.,.,.,.
Oc1ccc(-c2nc(-c3ccc(O)c(O)c3)cs2)cc1,.,59.0,.,.,.,.
O=C(O)CSc1c2c(nc3cc(C(=O)N4CCOCC4)ccc13)CCCC2,37,.,.,.,.,.
Cn1c2c(c(=O)c3ccccc31)CCCC2,.,/,/,.,.,/
Cc1cccn2c(=O)c3cc(C(=O)N(C)C)n(C)c3nc12,32,.,.,.,.,.
COc1ccc(-c2nnc(N)s2)cc1,.,.,.,.,.,.
Cc1cccn2c(=O)c(/C=C(\C#N)S(=O)(=O)c3ccccc3)c(N3CCN(Cc4ccccc4)CC3)nc12,30.6,/,/,.,.,/
C=CCn1c(SCC(=O)NCC2CCCO2)nc2scc(-c3ccco3)c2c1=O (stereo unspecified),.,.,.,.,.,.
COc1ccc(CCNc2nc(-c3ccncc3)cs2)cc1OC,.,.,/,.,.,.
CN(C)c1ccc(N=c2sc3ccccc3n2C)cc1,.,101.3,.,.,.,.
Cc1cccc(NC(=O)CSCC(=O)Nc2cc(Cl)ccc2N2CCN(C)CC2)c1,.,/,/,.,.,/
CCOC(=O)c1c(-n2c(C)cc(C=O)c2C)sc2c1CCCC2,.,.,.,.,.,.
COC(C(=O)N/N=C(\C)c1ccc(O)cc1)c1ccccc1 (stereo unspecified),.,/,/,.,.,/
O=C(C1CCN(CC2CC=CCC2)CC1)N(CCc1ccccc1)Cc1ccccc1 (stereo unspecified),.,.,.,.,.,74.0
S=c1[nH]nc(-c2ccccc2)n1/N=C/c1ccc(-c2ccccc2Cl)o1,.,63.9,.,.,.,.
COc1ccc(/C=C2/SC(=O)N(CCC(=O)Nc3ccc(S(=O)(=O)Nc4nccs4)cc3)C2=O)cc1,.,96.0,.,.,.,.
